# Screens deposited in PubChem BioAssay by Broad Institute.
# PDI turbidity – inhibitors of human PDI, primary screen, biochemical, turbidity, single point, plate reader; Protein disulfide-isomerase (Homo sapiens), P07237; PDI insulin aggregation turbidity, A650, 90 min; inhibition, % at 10 µM; hit rate 0.052% among 350,000;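 active = mean inhibition across replicates of 30% or more, whatever share of single replicates reach that level; inconclusive = mean inhibition below 30% while every single replicate reaches 30%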
# Vif inh – HIV Vif self-association inhibitors, primary screen, imaging, HEK293T, single point; HEK293T cells, Vif self-association by quenched fluorescence, 24 h; inhibition, % at 7.49 µM; hit rate 0.35% among 340,000; in the data active = inhibition above about 50%, passing the limit was not always enough; inconclusive = no clear call, values can overlap the other calls; inactive = below about 31%
# PvdQ inh – P. aeruginosa PvdQ acylase inhibitors, primary screen, biochemical, fluorescence, plate reader and imaging, single point | purified PvdQ acylase | inhibition, % at 10 µM | hit rate 0.063% among 340,000 | AID 488965, 2010; in the data active = inhibition above about 30%, passing the limit was not always enough; inconclusive = no clear call, values can overlap the other calls;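 also: 0% = vehicle neutral wells and 100% = reference inhibitor wells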
# Glyco luc inh – increase of ERlucT glycosylation luciferase signal, primary screen, N-linked glycosylation inhibitor project, D54 ERlucT cells, luminescence, set 2; D54 ERlucT glycosylation luciferase reporter, 24 h; percent of 100 nM tunicamycin response; reporter increase, % at 12.5 µM; hit rate 0.23% among 360,000; AID 588692, 2011;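 active = mean luciferase reporter signal, scaled so untreated is 0 and the glycosylation-blocking control 100, at or above a set limit in every replicate; inconclusive = mean reaches the limit but not every replicate does; inactive = mean below the limit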;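 also: luciferase carries N-glycosylation sites so blocking glycosylation raises the light; 0% = median of neutral control wells and 100% = median of 100 nM tunicamycin wells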
# ERp5 block – inhibitors of ERp5-driven insulin aggregation, primary screen, biochemical, turbidity, absorbance 650 nm, single point; 90 min; inhibition, % at 9.99 µM; hit rate 0.05% among 350,000; Protein disulfide-isomerase A6 (Homo sapiens), Q15084;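 active = mean replicate inhibition above about 25%, with every replicate also reaching it, limit read from the data, passing the limit was not always enough; inconclusive = only one of those two criteria met; inactive = neither criterion met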
# Target sequence (Q15084 whole entry, looked up): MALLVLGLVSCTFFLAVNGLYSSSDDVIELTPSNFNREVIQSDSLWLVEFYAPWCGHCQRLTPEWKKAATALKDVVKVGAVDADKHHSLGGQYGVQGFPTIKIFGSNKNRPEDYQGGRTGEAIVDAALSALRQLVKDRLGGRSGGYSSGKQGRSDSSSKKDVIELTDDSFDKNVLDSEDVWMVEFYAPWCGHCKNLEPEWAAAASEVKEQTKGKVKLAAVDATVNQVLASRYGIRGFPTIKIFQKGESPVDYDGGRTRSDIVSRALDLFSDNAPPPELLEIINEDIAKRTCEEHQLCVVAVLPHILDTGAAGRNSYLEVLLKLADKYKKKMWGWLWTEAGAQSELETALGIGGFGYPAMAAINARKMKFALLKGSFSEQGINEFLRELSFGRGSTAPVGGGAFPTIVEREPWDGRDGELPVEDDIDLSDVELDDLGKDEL
# Starred values were filed as active, the others as inactive; ? = inconclusive; / = not tested or not shown. The list is not random: actives were taken first. Their share in the collection is about 0.56%.
SMILES,PDI turbidity,Vif inh,PvdQ inh,Glyco luc inh,ERp5 block
CC1CCC/C(=N\NC(=S)Nc2ccccc2)C1 (stereo not drawn),-6.8,11.1,9.1,0.8,/
COc1cc(C2=NOC(C(=O)NCc3ccc(F)cc3)C2)cc(OC)c1OC (stereo not drawn),3.4,60.2*,10.0,24.1,/
O=C(CNC(=S)N(CCCN1CCOCC1)Cc1cccs1)NC1CCCCCCC1,9.5,-8.3,8.2,-2.9,/
O=C1Cc2c([nH]c3ccc([N+](=O)[O-])cc23)-c2ccccc2N1,-1.1,-13.6,-1.8,88.3*,-1.7
COc1ccc(-c2cc(=O)c3ccccc3s2)cc1,0.4,-8.1,41.2*,-10.6,-2.3
COc1cccc(NC(=O)C[C@H]2CC[C@H]3[C@H](COc4ccc(NC(=O)c5ccccc5F)cc4C(=O)N3C)O2)c1,/,/,/,/,1.9
COc1cc(/C=N/Nc2nc(-c3ccc(S(=O)(=O)N(C)C)cc3)cs2)ccc1O,-1.3,22.2,-15.0,-3.0,2.5
O=C(CSCc1ccco1)N1CCc2ccccc21,0.5,5.5,86.3*,-5.7,/
Cc1ccc2c(CN(C)Cc3ccccc3)cc(=O)oc2c1,/,/,/,-5.7,6.5
CC(=O)N(C)C[C@@H]1Oc2cc(C#C[C@@H](C)O)ccc2S(=O)(=O)N([C@@H](C)CO)C[C@H]1C,/,/,/,/,-1.5
O=c1oc(-c2ccc(F)cc2)nc2ccsc12,2.8,-7.7,70.2*,3.4,/
Nc1nc(=S)c2ncn(C3OC(CO)C(O)C3O)c2[nH]1 (stereo not drawn),-4.7,8.2,2.0,65.6*,6.2
CCOC(=O)C1(CCOc2ccccc2)CCN(Cc2ccc(O)c(Cl)c2)CC1,110.8*,-4.0,-21.2,-3.9,-0.1
COc1ccc2c3c([nH]c2c1)[C@H](CO)N(C(=O)Nc1ccc(F)cc1)CC31CN(S(=O)(=O)c2cccc(C)c2)C1,/,/,/,/,-7.0
COc1ccc(-c2cc(C(=O)Nc3ccc4c(c3)OCO4)no2)cc1,-2.5,53.2*,-6.1,-2.4,1.0
NC(=O)c1cccc(-c2ccnc3c2CC(C(=O)NCc2ccco2)O3)c1 (stereo not drawn),4.0,-2.5,/,17.6,9.1
O=C(CNC(=O)c1ccc(Cl)cc1Cl)OCC(=O)c1ccc2c(c1)OCCO2,5.7,17.2,0.3,0.3,1.9
O=S(=O)(Nc1ncccn1)c1ccc(NC(=S)Nc2ccccc2)cc1,4.0,/,1.6,3.5,5.2
CC(C)NC(=O)Nc1ccc2c(c1)C(=O)N([C@@H](C)CO)C[C@H](C)[C@H](CN(C)S(=O)(=O)c1ccc(Cl)cc1)O2,/,/,/,/,8.2
COc1ccc2nc(Nc3ccc4c(c3)OCO4)sc2c1,-5.3,52.5*,3.8,-3.3,/
CCC(=O)N1CCc2cc(S(=O)(=O)CCC(=O)NCCc3ccc(S(N)(=O)=O)cc3)ccc21,-4.9,-2.9,-6.9,1.1,/
CC1CCCC(NC(=O)CCN2C(=O)COc3ccccc32)C1C (stereo not drawn),1.9,50.2*,/,-0.4,1.5
CN(Cc1ccccc1)c1ncnc2ccc(Br)cc12,-6.2,-19.4,97.5*,-8.2,/
COc1ccc2sc3ccccc3c(=O)c2c1,-6.9,-3.5,7.4,-0.1,/
COc1cc(N=Nc2cccc(S(N)(=O)=O)c2)c2ccccc2c1N,20.3,53.1*,-4.6,116.2*,-1.6
SMILES,PDI turbidity,Vif inh,PvdQ inh,Glyco luc inh,ERp5 block
O=C(COC(=O)C(c1ccccc1)c1ccccc1)NCc1ccco1,0.8,-2.6,-2.6,-2.4,2.0
COC(=O)C[C@@H]1C[C@@H]2c3cc(NC(=O)Cc4ccncc4)ccc3O[C@@H]2[C@H](CO)O1,/,/,/,/,35.9*
CC(=O)c1c(C)[nH]c(C(=O)Nc2cc(S(=O)(=O)N3CCCCC3)ccc2C)c1C,-3.8,-5.6,-3.5,8.8,-0.4
COc1ccccc1CNC(=O)CSC1=NCCS1,-0.2,58.3*,-13.8,0.6,-1.7
CC1=CC(c2ccc(Cl)cc2)n2nc(NS(=O)(=O)c3ccc(C)cc3)nc2N1 (stereo not drawn),9.3,-1.2,-4.0,6.0,/
COc1cc(OC)c2nc(C)c3c(c2c1)N(c1ccc(O)cc1)CC3,-1.3,7.0,-30.2,27.6*,/
CCc1ccc(S(=O)(=O)Nc2ccc(-c3ccc4nnc(C)n4n3)cc2)s1,-11.4,69.6*,-0.8,4.8,0.9
Cc1ccnc2nc(C(=O)Nc3cc(Cl)ccc3N3CCOCC3)nn12,3.3,-5.2,-9.7,41.0*,/
